Source: PubChem BioAssay
In the library only some 6.9% were active in any assay of this set; here they are far more common.
KB-3-1 cytotox = KB-3-1 parental cell cytotoxicity; hit rate 1.4% among 400,000; AID 1347075; Potency, µM (series often up to 46.1 µM), actives largely listed as cytotoxic; KB-3-1 viability, CellTiter-Glo ATP luminescence, 72 h; also: nearly all actives have a fitted effect of over 60% in size
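Parental KB-3-1 adenocarcinoma cells in phenol-red-free DMEM with 10% FBS were pin-treated with compounds at several concentrations, incubated 72 h at 37 °C, and viability read by CellTiter-Glo luminescence; concentration-effect curves were fitted after normalization.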
SW480 rerep = DNA re-replication induction in SW480 cells; SW480 DNA re-replication, Hoechst DNA content imaging, 48 h; AID 624297; hit rate 1.8% among 340,000; Potency, µM (top dose mostly 46.1 µM), actives largely listed as activators; also: nearly all actives have a fitted effect of over 55% in size
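250 cells/well; 23 nL cpd via pin tool; 48 hr, 37 C, 5% CO2; Hoechst 40 min; imager read of total nuclear intensity, ex 405/em 500-530 nm.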
S-ASM inh = inhibitors of human secretory acid sphingomyelinase. P17405. placental ASM, HMU-PC fluorogenic substrate, 60 min. Potency, µM (titrated, usually from 57.5 µM), hits mostly inhibitors. hit rate 0.006% among 340,000
Target sequence (P17405 47-631 limits assumed): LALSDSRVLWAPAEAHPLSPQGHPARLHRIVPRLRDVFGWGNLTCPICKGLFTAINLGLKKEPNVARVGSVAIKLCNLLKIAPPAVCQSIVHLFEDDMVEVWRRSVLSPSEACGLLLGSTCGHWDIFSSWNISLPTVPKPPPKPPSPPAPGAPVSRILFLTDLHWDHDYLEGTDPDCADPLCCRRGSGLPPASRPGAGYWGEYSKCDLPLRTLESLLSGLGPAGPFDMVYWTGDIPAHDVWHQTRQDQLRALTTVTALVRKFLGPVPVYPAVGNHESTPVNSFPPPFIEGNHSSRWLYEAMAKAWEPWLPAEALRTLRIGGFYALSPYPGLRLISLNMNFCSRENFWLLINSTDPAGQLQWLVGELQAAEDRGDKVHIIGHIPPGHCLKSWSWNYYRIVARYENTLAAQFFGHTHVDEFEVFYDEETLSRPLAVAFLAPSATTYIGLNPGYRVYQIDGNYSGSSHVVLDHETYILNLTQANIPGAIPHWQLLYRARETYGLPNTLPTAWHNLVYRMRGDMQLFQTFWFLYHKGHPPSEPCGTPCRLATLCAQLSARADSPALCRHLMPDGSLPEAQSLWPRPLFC
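qHTS format. ASM enzyme prepared from human placenta hydrolyses the fluorogenic substrate HMU-PC0 (9 uM final) over 60 min at 37 °C after a 10 min compound preincubation.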
Giardia killer = Giardia lamblia killing; Giardia lamblia trophozoite viability; activity change, % at 7.66 µM, hits read low; hit rate 0.15% among 340,000; in the data active = activity change below about -80%; inconclusive = between about -30% and that limit;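 also: parasites exposed to compound for two days anaerobically before the ATP read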
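Compounds were tested on trophozoites seeded at 100 cells/well and held 48 hrs at 37 deg C anaerobically. An ATP-based luminescent kit measured the remaining live cells.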
KB-V1 MDR tox = KB-V1 MDR subline cytotoxicity; Potency, µM (series often up to 46.1 µM), hits mostly cytotoxic; hit rate 3.4% among 400,000; KB-V1 MDR cells viability, CellTiter-Glo, 72 h; also: nearly all actives have a fitted effect of over 60% in size
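Cytotoxicity toward P-gp-expressing KB-V1 cells was determined as loss of CellTiter-Glo luminescence after 72 h at 37 degrees C. Compounds were tested in quantitative HTS format across a concentration range, with curves fitted to normalized data.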
MCF10A rerep = inducers of DNA re-replication in MCF 10A breast cells; Potency, µM (top dose mostly 46.1 µM), usual class: activators; MCF 10A DNA re-replication, Hoechst nuclear intensity, 48 h; hit rate 2.9% among 350,000; also: nearly all actives have a fitted effect of over 50% in size
Large screens that a line does not name were inactive. Unless noted, calls follow the shape of the dose curve; as a rule, active = well fitted curve in the direction sought with a large enough effect; inconclusive = small, poorly fitted or top-dose-only effect, or another doubt; inactive = no such curve, though single readings can be large; an effect the other way counts as inactive or inconclusive.

CCOC(=O)C1=C(C)N(c2ccc(OCC)cc2)C(=O)/C1=C\c1ccco1	MCF10A rerep 16µM
Cc1c(Cl)cccc1-c1ccc(CNc2ccc3[nH]c(=O)[nH]c3c2)o1	KB-V1 MDR tox inconclusive (no result: SW480 rerep, S-ASM inh, Giardia killer, MCF10A rerep)
CCOC(=O)c1ccc(Nc2c(-c3ccc(OC)cc3)nc3nc[nH]n23)cc1	none (no result: SW480 rerep, S-ASM inh, Giardia killer, MCF10A rerep)
COc1ccc(NC(=O)C2CCCN(S(=O)(=O)c3cccnc3)C2)cc1OC (configuration not stated)	none
CCCCCCCn1ccc(=N)cc1	KB-3-1 cytotox 4.61µM, SW480 rerep inconclusive, MCF10A rerep inconclusive
O=C(COC(=O)C12CC3CC(CC(Br)(C3)C1)C2)Nc1cccc(S(=O)(=O)N2CCOCC2)c1	SW480 rerep inconclusive
Cc1c(C(=O)Nc2ccc(-n3c(C)nc4ccccc4c3=O)cc2)cccc1[N+](=O)[O-]	none (no result: SW480 rerep, S-ASM inh, Giardia killer, MCF10A rerep)
CCOc1ccc(CNC(=O)CN2C(=O)C3CCCCN3c3ccc(C(=O)N4CCCC4)cc32)cc1 (configuration not stated)	none (no result: SW480 rerep, S-ASM inh, Giardia killer, MCF10A rerep)
CCc1ccc(OCC(=O)N2c3ccccc3CCc3ccccc32)cc1	KB-3-1 cytotox inconclusive, SW480 rerep inconclusive, KB-V1 MDR tox 18.4µM, MCF10A rerep inconclusive
CCOc1ccc(Cl)cc1S(=O)(=O)n1cnc2ccccc21	KB-3-1 cytotox inconclusive, KB-V1 MDR tox 4.47µM, MCF10A rerep 7.94µM
CCOc1ccc(NC(=O)CSC2=Nc3ccccc3C3=NC(CC(=O)NCc4ccc5c(c4)OCO5)C(=O)N23)cc1 (configuration not stated)	none (no result: SW480 rerep, S-ASM inh, Giardia killer, MCF10A rerep)
N#Cc1ccc(Oc2cccc3cccnc23)c([N+](=O)[O-])c1	KB-V1 MDR tox 21µM, MCF10A rerep inconclusive
Cc1ccc(CNC(=O)CSc2nc3ccsc3c(=O)n2Cc2ccc(C(=O)O)cc2)cc1	KB-V1 MDR tox inconclusive, MCF10A rerep 0.651µM
Cc1ccc(CN2[C@H]3CCCC[C@@H]3OCCS2(=O)=O)cc1	KB-V1 MDR tox inconclusive (no result: SW480 rerep, S-ASM inh, Giardia killer, MCF10A rerep)
Cc1csc(NC(=O)CSc2nnc(-c3ccoc3C)n2C(C)c2ccccc2)n1 (configuration not stated)	SW480 rerep 14.6µM, MCF10A rerep inconclusive
Cc1ccccc1N(C(=O)c1snc(C(N)=O)c1N)C(C)C(=O)NC1CCCCC1 (configuration not stated)	MCF10A rerep inconclusive
COc1ccc(OC)c(-c2csc(N(Cc3ccco3)C(=O)c3ccco3)n2)c1	MCF10A rerep inconclusive
Cc1cccn2c(=O)c(C=O)c(N3CCSCC3)nc12	SW480 rerep 5.8µM
c1coc(CNc2ncnc3c2nc2n3CCCC2)c1	KB-3-1 cytotox inconclusive (no result: SW480 rerep, S-ASM inh, Giardia killer, MCF10A rerep)
Cc1cc(NC(=O)COC(=O)[C@@H](NS(=O)(=O)c2ccc(Br)cc2)C(C)C)no1	none
COc1ccccc1C(=O)N/C(=C/c1ccco1)C(=O)Nc1cccc(C(=O)O)c1	none
Cc1cn2c(=O)c(S(=O)(=O)NCc3ccc(F)cc3)c(C)nc2s1	none (no result: SW480 rerep, S-ASM inh, Giardia killer, MCF10A rerep)
O=C(/C=C/c1cccc([N+](=O)[O-])c1)c1ccc([N+](=O)[O-])o1	KB-3-1 cytotox inconclusive, SW480 rerep inconclusive, MCF10A rerep 1.64µM
CCOCCn1ccc2c(OCC(=O)Nc3cc(OC)ccc3OC)cccc2c1=O	SW480 rerep inconclusive, KB-V1 MDR tox 16µM, MCF10A rerep inconclusive
Cc1ccsc1/C=N\Nc1cn[nH]c(=O)c1Cl	KB-3-1 cytotox 4.6µM, KB-V1 MDR tox 2.6µM, MCF10A rerep inconclusive
Cc1cc(C(=O)Nc2cnn(Cc3ccc(Cl)cc3Cl)c2)no1	KB-V1 MDR tox 13µM
CC(OC(=O)C1=Cc2ccccc2OC1)C(=O)NC1CCCC1 (configuration not stated)	none
CCOC(=O)C(=O)NNc1cccc(C)c1C	MCF10A rerep 8.2µM
CCCCn1c(=O)[nH]c(=O)c2c1nc(-c1ccccn1)n2CC	KB-V1 MDR tox inconclusive
NC(=O)c1ccc(NC(=O)Cc2csc(-c3ccccc3)n2)cc1	none
Cc1cccc(-n2c(-c3csc(C(C)C)c3)n[nH]c2=S)c1	KB-V1 MDR tox 18.4µM
CC(NC(=O)c1ccc([N+](=O)[O-])o1)C1CC2CCC1C2 (configuration not stated)	KB-3-1 cytotox inconclusive, SW480 rerep 10µM, Giardia killer inconclusive, KB-V1 MDR tox inconclusive, MCF10A rerep 12µM
Cc1c(C(=O)Nc2cccnc2)oc2ccc(Br)cc12	KB-3-1 cytotox 8.2µM, SW480 rerep inconclusive, KB-V1 MDR tox 3.3µM, MCF10A rerep inconclusive
Cc1cc(=O)n2[nH]c(-c3ccccc3)cc2n1	none
